The results in this text go back to PubChem BioAssay (NCATS).

“And” between values parts separate entries of the source, which are not always exact repeats. Identical values can stand only once. Inconclusive results are not listed. Unmarked numbers belong to inactive results. The source made the active and inactive calls. Calls come from the whole dose curve; as a rule, active = well fitted cell-killing curve with a large enough effect; inconclusive = small, poorly fitted or top-dose-only effect, or effect the other way; inactive = flat fitted curve, though single readings scatter.
% is set by controls: 0 for no effect and ±100 for the full control effect; potency is the fitted concentration of half-maximal effect.

A short description of the experiment: qHTS assay for cell viability of HEK293 cells (AID 743288). Note: nearly all actives have a fitted effect of over 50% in size. The settings on record: ATP luminescence (CellTiter-Glo), 18 h; max response: stronger effect = lower value. From the text:
National Center for Advancing Translational Sciences [NCATS]
NIH Chemical Genomics Center [NCGC]
U.S. Environmental Protection Agency [EPA]
National Institutes of Environmental Health Sciences [NIEHS]
National Toxicology Program [NTP]
U.S. Food and Drug Administration [FDA]
The CellTiter-Glo Luminescent Cell Viability Assay (Promega, Madison, WI) is a homogeneous method to determine the number of viable cells in culture based on quantitation of the ATP present, which signals the presence of metabolically active cells. This cell viability assay was used to screen environmental chemicals in the Hek293 cell line.
Tox21 Assay Protocol Summary:
Cell viability after compound treatment was measured using a luciferase-coupled ATP quantitation assay (CellTiter-Glo viability assay, Promega, Madison, WI) in parental HEK293 cells. Total intracellular ATP content corresponds to the number of metabolically competent cells after compound treatment. The cells were dispensed at 2,000 cells/5 uL/well in 1,536-well white/solid bottom assay plates using a Flying Reagent Dispenser (Aurora Discovery, San Diego, CA). The cells were incubated a minimum of 5 h at 37 C, followed by the addition of 23 nL of compounds dissolved in DMSO, positive controls or DMSO only using a pintool work station (Kalypsys, San Diego, CA). The assay plates were incubated for 18 h at 37 C, followed by the addition of 5 uL/well of CellTiter-Glo reagent. After 30 min incubation at room temperature, the luminescence intensity of the plates was measured using a ViewLux plate reader (PerkinElmer, Shelton, CT).
For orientation: Quantitative high-throughput screening tests each substance at several concentrations.
As to `O=[N+]([O-])c1cc([N+](=O)[O-])c2ccccc2c1`, the max response is -3.94%.

Consider `CCCCCCCCc1ccc(O)cc1`, for which the max response was -15.8% and -26%. On the same count and under the same terms, for `Clc1cnc(Oc2ccc(Oc3ncc(Cl)cc3Cl)cc2)c(Cl)c1` the value was -12.9%. Still for that read-out and setting: in the case of `Nc1ccc(N=Nc2ccccc2)cc1` it was -0.712%; in that of `CCCCOC(=O)c1ccccc1C(=O)OCc1ccccc1`, -13.6% and -13.5%; in that of `COc1ccc(C(c2ccc(OC)cc2)C(Cl)(Cl)Cl)cc1`, -23.2% and -28.9% and -19.6%.

Take `C=CCC1=C(C)C(OC(=O)C2C(C=C(C)C)C2(C)C)CC1=O` (stereo not given): the max response is -9.9% and -17.4%. Still for that read-out and setting: in the case of `Cc1cc(O)ccc1Cl` it was -2.31%; in that of `Nc1c(Cl)c(Cl)c(Cl)c(Cl)c1Cl`, -4.75%; in that of `CCCN(CCC)c1c([N+](=O)[O-])cc(S(N)(=O)=O)cc1[N+](=O)[O-]`, -4.88%.

As to `C=CC(=O)NCNC(=O)C=C`, the max response was 3.56% and -2.17%. For `CO/C=C(/C(=O)OC)c1ccccc1Oc1cc(Oc2ccccc2C#N)ncn1`, the max response is -25.4%. Regarding `O=C(O)COc1ccccc1`, the max response is -7.91%.

For `Nc1ccc(Cl)cc1`, the max response is -6.22%. `O=S(=O)(O)C(F)(F)C(F)(F)C(F)(F)C(F)(F)C(F)(F)C(F)(F)C(F)(F)C(F)(F)F`: the max response was -7.88% and -13.4%. In the case of `CCOP(=O)(NC(C)C)Oc1ccc(SC)c(C)c1` (stereo not given), the max response is -28.9% and -13.9%. Same read-out and setting: for `CCOCCOC(C)=O` the value was -0.828%; for `Nc1ccc(Cl)cc1N`, -8.79% and -16.5%; for `CN(C)[C@@H]1C(=O)C(C(N)=O)=C(O)[C@@]2(O)C(=O)C3=C(O)c4c(O)cccc4[C@@](C)(O)[C@H]3[C@H](O)[C@@H]12`, -3.99% and -10.9% and -2.39%.

As to `O=C(O)c1cc(Oc2ccc(C(F)(F)F)cc2Cl)ccc1[N+](=O)[O-]`, the max response is -14.8%. Turning to `CC(C)Oc1cccc(NC(=O)c2ccccc2C(F)(F)F)c1`, the max response was -13.1%. As to `C1CCC(NC2CCCCC2)CC1`, the max response was 4.88% and 5.5% and 0.405%. As for `CS(=O)(=O)c1ccc(C(=O)C2C(=O)CCCC2=O)c([N+](=O)[O-])c1`, the max response is -4.44%. Consider `COCCOCCO`, for which the max response was -8% and -15.7%. For `COc1nn(CSP(=S)(OC)OC)c(=O)s1`, the max response is -26%. On the same count and under the same terms, in the case of `CC(C)(C)C(O)C(Oc1ccc(Cl)cc1)n1cncn1` (stereo not given) it was -2.21%; in that of `O=C(Nc1ccccc1-c1ccc(Cl)cc1)c1cccnc1Cl`, -25.4%; in that of `CCCCCC[C@H]1C(=O)O[C@H](C)[C@H](NC(=O)c2cccc(NC=O)c2O)C(=O)O[C@@H](C)[C@@H]1OC(=O)CC(C)C`, -27.4%. In the case of `CCCCCCCCCCCCCCCC[N+](C)(C)C`, the max response is -5.85%.

Consider `CC(C)(O)C(=O)Nc1ccc([N+](=O)[O-])c(C(F)(F)F)c1`, for which the max response is -8.24%. Still for that read-out and setting: in the case of `CCCCCCCCCC(CC)c1ccc(S(=O)(=O)O)cc1` (stereo not given) it was -11.2% and -4.04%; in that of `Nc1ccc(Sc2ccc(N)cc2)cc1`, 1.17% and -4.98%. Still for that read-out and setting: in the case of `O=[N+]([O-])/N=C1\NCCN1Cc1ccc(Cl)nc1` it was -6.64%. Consider `CC(=O)[O][Hg][c]1ccccc1`, for which the Potency was 7.08 µM (active) and 22.4 µM (active). Regarding `CN(C)NC(=O)CCC(=O)O`, the max response is 1.56% and -3.81%.

Consider `COC(C)(C)CCCC(C)C/C=C/C(C)=C/C(=O)OC(C)C` (stereo not given), for which the max response was -16.1% and -28.4%. Still for that read-out and setting: in the case of `c1cc2ccc3cccc4ccc(c1)c2c34` it was -10.7% and -22.9%; in that of `ClC1=C(Cl)[C@]2(Cl)[C@@H]3[C@@H]4C[C@@H]([C@H]5O[C@@H]45)[C@@H]3[C@@]1(Cl)C2(Cl)Cl`, -27.3%; in that of `O=C(O)C(Cl)Cl`, -7.67% and 1.66%. The same measure, in the same setting: in the case of `O=S(=O)(c1ccc(Cl)cc1)c1ccc(Cl)cc1` it was -6.49% and -9.97% and -17.8%.
